BAZ2B block: BAZ2B (human) inhibition. AlphaScreen BAZ2B-H3K14Ac peptide displacement. Potency, µM (titrated, usually from 114 µM), for inactives: at the highest dose activity change, negative = inhibition, most hits filed as inhibitors. hit rate 4.4% among 360,000. Q9UIF8; note: potency is the fitted concentration of half-maximal effect; % is set by controls: 0 for no effect and ±100 for the full control effect; nearly all actives have a fitted effect of over 60% in size
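BAZ2B 50 nM plus b-H3(5-23)K14Ac 50 nM, PBS pH 7.4/0.01% Tween-20, 30 min RT; compound added (max 110 uM), 30 min RT; streptavidin donor/Ni-chelate acceptor beads 10 ug/mL final, 20 min dark; AlphaScreen read.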
KAT2A inh: inhibitors of human GCN5L2 histone acetyltransferase; Q92830; GCN5L2 HAT assay, ThioGlo1 CoA-SH fluorescence; Potency, µM (top dose mostly 58.9 µM), without a hit: top-dose activity change, negative = inhibition, actives largely listed as inhibitors; hit rate 0.21% among 390,000; AID 504327; note: potency is the fitted concentration of half-maximal effect; % is set by controls: 0 for no effect and ±100 for the full control effect
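GCN5L2 (20nM final) in 50mM HEPES, 0.1mM EDTA pH 7.5, 0.01% Tween-20 was preincubated 15 min at room temperature with compound, then given ThioGlo1 (50uM), H3(1-25) peptide (75uM) and acetyl-CoA (70uM); CoA-thiol fluorescence (Ex340/Em540) was read at 0 and 20 min.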
HP1b chromo inh: HP1-beta chromodomain-methylated histone interaction inhibition | P83916 | Potency, µM (top dose mostly 114 µM), without a hit: at the highest dose activity change, negative = inhibition, hits mostly inhibitors | AlphaScreen HP1-beta / biotin-H3K9me3 peptide binding | hit rate 0.56% among 390,000; note: potency is the fitted concentration of half-maximal effect; nearly all actives have a fitted effect of over 70% in size
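HP1-beta protein (50 nM final) preincubated 30 min at room temperature with biotinylated H3(1-18)K9me3 peptide (50 nM) in PBS pH 7.4, 0.01% Tween-20, then compound added for 30 min. AlphaScreen streptavidin donor/nickel chelate acceptor beads (10 ug/mL final), 30 min dark, luminescence read.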
PI5P4Ka inh: PI5P4K alpha (human) kinase inhibition; P48426; PI5P4Kalpha enzyme, ADP-Glo luminescence, 60 min; hits give low values; max response, %; hit rate 1.2% among 330,000; AID 652105; active = max response of -50% or lower; inconclusive = between -30% and -50%; inactive = -30% or higher; note: value at the top dose of about 77 µM; % is set by controls: 0 for no effect and ±100 for the full control effect
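PI5P4Kalpha ADP-Glo assay; 5 microM ATP final; 60 min RT reaction; HEPES pH 7.4/EGTA/CHAPS, 5% DMSO; controls lacking substrate or enzyme; luminescent end-point.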
JMJD2A Tudor: blocks the human JMJD2A Tudor domain. hit rate 4.4% among 390,000. Potency, µM (top dose mostly 114 µM), for inactives: at the top dose activity change, negative = inhibition, hits mostly inhibitors. AlphaScreen JMJD2A-Tudor / H3K4me3 peptide binding. O75164. AID 504339; note: potency is the fitted concentration of half-maximal effect; % is set by controls: 0 for no effect and ±100 for the full control effect; nearly all actives have a fitted effect of over 50% in size
PLK1 PBD inh: blocks phosphopeptide binding to human PLK1 polo-box domain | P53350 | Plk1 PBD binding of FITC phosphopeptide, fluorescence polarization | Potency, µM, without a hit: max response, negative = inhibition, usual class: inhibitors | hit rate 2.8% among 360,000 | AID 720504; note: potency is the fitted concentration of half-maximal effect; series mostly up to about 57 µM; % is set by controls: 0 for no effect and ±100 for the full control effect; nearly all actives have a fitted effect of over 65% in size
* = called active by the depositor; [ ] = remark or other dose. Sampled rows, rich in hits. Any-hit rate of the full collection: about 7%. Unless noted, calls come from the whole dose curve; as a rule, active = well fitted curve in the direction sought with a large enough effect; inconclusive = small, poorly fitted or top-dose-only effect, or another doubt; inactive = no such curve, though single readings can be large; an effect the other way counts as inactive or inconclusive.

`Cc1ccc(S(=O)(=O)c2cc(Nc3ccccc3)ccc2O)cc1` gave BAZ2B block 50µM*, KAT2A inh -4%, HP1b chromo inh -11%, PI5P4Ka inh -6, JMJD2A Tudor inconclusive and PLK1 PBD inh -30%.
For CN(CCCC[C@H](CNCc1ccc(-c2ccccc2)cc1)N1C[C@H](c2ccccc2)N(CCc2ccc(Cl)c(Cl)c2)C(=O)C1=O)Cc1ccc(-c2ccccc2)cc1 the results were BAZ2B block inconclusive and KAT2A inh -20%.
For CCCOc1ccc(-c2nn(-c3ccccc3)cc2/C=C2\SC(N)=NC2=O)cc1 the results were BAZ2B block 4%, KAT2A inh -11%, HP1b chromo inh 25%, PI5P4Ka inh -1, JMJD2A Tudor 6% and PLK1 PBD inh 7%.
C#CCOCCOCCOCCNc1nc(N2CCN(C(=O)[C@H](CCC(=O)O)n3cc(C(N)CC(C)C)nn3)CC2)nc(N2CCN(C(=O)[C@H](Cc3cc4ccccc4[nH]3)n3cc(C(N)[C@H](C)CC)nn3)CC2)n1 (stereo partly drawn) was read as BAZ2B block 50µM*, KAT2A inh -6%, HP1b chromo inh 16%, PI5P4Ka inh -12, JMJD2A Tudor 56µM* and PLK1 PBD inh -10%.
Nc1csnc1C(=O)O was read as BAZ2B block inconclusive, KAT2A inh -3%, HP1b chromo inh 14%, PI5P4Ka inh -9, JMJD2A Tudor 20µM* and PLK1 PBD inh -2%.
Screening O=C(O)c1ccccc1N(c1ccccc1)c1ccccc1 returned HP1b chromo inh 7%, PI5P4Ka inh 6, JMJD2A Tudor -17% and PLK1 PBD inh -25%.
CC1=C(CC(=O)c2ccccc2)C(=O)c2ccccc2C1=O was read as BAZ2B block 22µM*, KAT2A inh -12%, HP1b chromo inh inconclusive, PI5P4Ka inh 19, JMJD2A Tudor 35µM* and PLK1 PBD inh -17%.
`Cc1cc(C(=O)C(C)OC(=O)c2cnccn2)c(C)n1-c1ccccc1` (stereo not drawn) gave BAZ2B block 25µM*, KAT2A inh -6%, HP1b chromo inh -12%, PI5P4Ka inh 0, JMJD2A Tudor inconclusive and PLK1 PBD inh -1%.
`COc1ccc(N2CCN(CCCNC(=O)c3ccc4nc(Cc5ccccc5)oc4c3)CC2)cc1` gave BAZ2B block 40µM*, KAT2A inh -9%, HP1b chromo inh -33%[57 µM] and JMJD2A Tudor 32µM*.
`COc1cccc(CC(=O)NNC(=O)CN(C)S(=O)(=O)c2ccc(C)cc2)c1` gave KAT2A inh 3%, HP1b chromo inh 24%, PI5P4Ka inh -1, JMJD2A Tudor -13% and PLK1 PBD inh -3%.
Screening Cc1ccccc1-n1ncc2c1CC(C)(C)CC2NC(=O)CCN1Cc2ccccc2C1=O (stereo not drawn) returned BAZ2B block -8%, KAT2A inh 1%, HP1b chromo inh 39%, PI5P4Ka inh 2, JMJD2A Tudor 4% and PLK1 PBD inh -3%.
For O=C(Nc1ccccc1)C1CC2CCC1C2 (stereo not drawn) the results were BAZ2B block 24%, KAT2A inh -1%, HP1b chromo inh 26%, PI5P4Ka inh 1, JMJD2A Tudor -8% and PLK1 PBD inh -1%.
Screening CN1CCN(C2=C(Cl)C(=O)N(c3cccc(Cl)c3)C2=O)CC1 returned BAZ2B block -11%, KAT2A inh -7%, HP1b chromo inh -7%, PI5P4Ka inh -9, JMJD2A Tudor 18µM* and PLK1 PBD inh -23%.
For COc1ccc2[nH]c(C)c(CCNC(=S)Nc3ccccc3C)c2c1 the results were BAZ2B block 45µM*, KAT2A inh 2%, HP1b chromo inh inconclusive, PI5P4Ka inh -2, JMJD2A Tudor 89µM* and PLK1 PBD inh -15%.
`CCOCC(=O)Nc1ccc(-c2cn3cccnc3n2)cc1` gave BAZ2B block -6%, KAT2A inh 35µM*, HP1b chromo inh 54%, JMJD2A Tudor -6% and PLK1 PBD inh -5%.
`Cc1nccn1CC(O)COC1CCCCC1` (stereo not drawn) gave BAZ2B block 32µM*, KAT2A inh 1%, HP1b chromo inh inconclusive, PI5P4Ka inh -1, JMJD2A Tudor 18µM* and PLK1 PBD inh -8%.
COc1ccc(-c2cc(NC=O)c3ncc(-c4ccc(OC)c(OC)c4)n3c2)cc1OC was read as PI5P4Ka inh -26 and PLK1 PBD inh -16%.
COC(=O)c1ccc(Cl)cc1NC(=O)N1CC2CCCN2c2ccccc21 (stereo not drawn) was read as BAZ2B block inconclusive, KAT2A inh -21%, HP1b chromo inh 3% and JMJD2A Tudor inconclusive.
For CCOc1cc2[nH]c(=S)n(C(C)C)c(=O)c2cc1OCC the results were BAZ2B block 17%, KAT2A inh -15%[0.501 µM], HP1b chromo inh 49%, PI5P4Ka inh 2, JMJD2A Tudor -4% and PLK1 PBD inh 0%.
Screening COCCCN1CN=C(NS(=O)(=O)c2ccc(NC(C)=O)cc2)NC1 returned BAZ2B block -28%, KAT2A inh 12%, HP1b chromo inh 4% and JMJD2A Tudor 3%.
Screening CSc1c[n+]2c(n1C)CCC2 returned BAZ2B block 13%, KAT2A inh -1%, HP1b chromo inh 6%, JMJD2A Tudor 32µM* and PLK1 PBD inh -4%.
`NS(=O)(=O)c1cccc(NC(=O)CCSc2ccc(Cl)cc2)c1` gave BAZ2B block -6%, KAT2A inh -5%, HP1b chromo inh 44%, PI5P4Ka inh -10, JMJD2A Tudor 9% and PLK1 PBD inh 12µM*.
Screening COc1ccccc1C(=O)n1nc(-c2ccco2)nc1SC returned BAZ2B block -35%, KAT2A inh -2%, HP1b chromo inh 44%, PI5P4Ka inh -4, JMJD2A Tudor -11% and PLK1 PBD inh 11µM*.
For COc1ccc(-c2cc(=O)oc3c(C)c(O)c(CN(C)C)cc23)cc1 the results were BAZ2B block -9%, KAT2A inh -14%, HP1b chromo inh 2%, JMJD2A Tudor 22µM* and PLK1 PBD inh -1%.

Bioassay records deposited in PubChem BioAssay by National Center for Advancing Translational Sciences (NCATS).
